Assay results from PubChem BioAssay AID485314 (National Center for Advancing Translational Sciences (NCATS), 2010).
In all, about 340,000 compounds went through this assay and about 4,500 (1.3%) were called active. Roughly 5% stayed inconclusive and do not appear here. Many of the other results were omitted from the sample, so actives are more common in it than they were. A number with no mark means an inactive call. Calls come from the whole dose curve; as a rule, active = well fitted inhibition curve with a large enough effect; inconclusive = small, poorly fitted or top-dose-only effect, or another doubt; inactive = no such curve, though single readings can be large or run the other way.
% is set by controls: 0 for no effect and ±100 for the full control effect; potency is the fitted concentration of half-maximal effect.

Each compound was assayed against DNA polymerase beta (Homo sapiens) (UniProt P06746) (assay: qHTS Assay for Inhibitors of DNA Polymerase Beta). Details: Pol beta primer extension/strand displacement, fluorescence kinetic; series mostly up to 114 µM; activity change, negative = inhibition: at the top concentration.
Text: The base excision repair system in human cells is a target for therapeutic modulation of the response to irradiation treatment and DNA-damaging drugs. A key enzyme in this system is the bi-functional DNA polymerase known as DNA polymerase Beta (Pol Beta). The following is a homogeneous kinetic assay to study the primer extension and strand-displacement reaction catalyzed by pol beta.
A stepwise description of the 1536-well assay is shown in next Table. Three microliters of reagents (buffer in column 3 and 4 as negative control and 10 nM Pol beta in columns 1, 2, and 5-48) was dispensed into 1,536-well black solid-bottomed plate. Compounds (23 nL) were transferred via Kalypsys pin tool equipped with 1536-pin array (10 nL slotted pins, V&P Scientific, San Diego, CA). The plates were incubated for 15 min at room temperature, and 1 uL substrate (50 nM final concentration) were added to start the reaction and immediately read at 0 min read on Viewlux reader. The plate were further incubated for 10 min at room temperature, and then read on Viewlux again. Throughout the screen, reagent bottle and all liquid lines were chilled and made light-tight to minimize reagent degradation. All screening operations were performed on a fully integrated robotic system (Kalypsys, San Diego, CA) containing one RX-130 and two RX-90 anthropomorphic robotic arms (Staubli, Duncan, SC). Library plates were screened starting from the lowest and proceeding to the highest concentration, and a double-dipping step of the highest concentration was required to access higher concentrations of compounds. Vehicle-only plates, with DMSO being pin-transferred to the entire column 5-48 compound area, were inserted uniformly at the beginning and the end of each library in order to monitor for and record any shifts in the background, which can be affected by reagent dispensers or loss in enzyme activity overtime. Screening data were corrected, normalized, and concentration-effect relationships were derived by using publicly-available curve fitting algorithms developed in-house (http://ncgc.nih.gov/pub/openhts). A four parameter Hill equation was fitted to the concentration-response data by minimizing the residual error between the modeled and observed responses.
With Cc1cc2ccccn2c1C(C[N+](=O)[O-])c1c(F)cccc1Cl (stereo not given) the “activity change, negative = inhibition” value was 26.7%. In the case of COc1ccc2c3c1O[C@H]1C[C@@H](O)C=C[C@@]31CCN(C)C2, the “activity change, negative = inhibition” value was 11.5%. In the case of Cc1cc(C=C2C(=O)NC(=O)NC2=O)c(C)n1-c1ccncc1, the “activity change, negative = inhibition” value was -12.2%. With CCN1CCN(c2nc3c(c(=O)[nH]2)CCC3)CC1 the “activity change, negative = inhibition” value was 40.3%. CN(C)c1ccc(/C=C2\CC3C4CC=C5CC(O)CCC5(C)C4CCC3(C)C2=O)cc1 (stereo not given) was tested, and the “activity change, negative = inhibition” value was 15.5%. Cc1ccccc1N1C(=O)NC(=O)/C(=C\c2cc(C)n(C)c2C)C1=O was tested, and the “activity change, negative = inhibition” value was 3.72%. For Cc1nnc(NC(=O)c2cccn(Cc3cccc(F)c3)c2=O)s1, the “activity change, negative = inhibition” value was 9.23%. C=CCN(CC=C)C(=O)Nc1ccc(OCC)cc1 was tested, and the “activity change, negative = inhibition” value was -8.07%. For COc1ccc(CN2C(=O)NC(=O)/C(=C\c3ccc(OC)c(OC)c3OC)C2=O)cc1, the “activity change, negative = inhibition” value was -16%. For Cc1cc(/C=C2/C(=O)NC(=O)N(Cc3ccco3)C2=O)c(C)n1-c1ccc(C(=O)O)cc1, the Potency was 17.8 µM (active). In the case of CCOCCc1c(O)[nH]c(=S)[nH]c1=O, the Potency was 35.5 µM (active). NCCc1c[nH]c2ccc(O)cc12 was tested, and the “activity change, negative = inhibition” value was 11.3% [at 57.1 µM]. O=Cc1cn(Cc2ccc(F)cc2Cl)c2ccccc12 was tested, and the “activity change, negative = inhibition” value was -14.2%. In the case of CC(C)(C)c1ccc(CN2C(=O)CN=C(c3ccccc3)c3ccccc32)cc1, the “activity change, negative = inhibition” value was 1.27%. In the case of Cc1ccc(-c2nn(CCC#N)cc2C(=O)O)cc1C, the “activity change, negative = inhibition” value was 11.6%. With Cc1cccc(Cn2cccc(C(=O)Nc3ccc4c(c3)OCCO4)c2=O)c1 the “activity change, negative = inhibition” value was 0.23%. With COc1ccc(N2C(=O)/C(=C/c3ccco3)C(=O)NC2=S)cc1 the Potency was 2.82 µM (active). With COc1ccccc1N1CCN(C(CNC(=O)Oc2ccccc2)c2cccnc2)CC1 (stereo not given) the “activity change, negative = inhibition” value was 21.6%. For CCOC(=O)c1ncn2c1[C@@H]1CCCN1C(=O)c1cc(OC)ccc1-2, the “activity change, negative = inhibition” value was 12% [at 57.1 µM]. In the case of COc1ccccc1N=Nc1c(O)[nH]c(=S)[nH]c1=O, the “activity change, negative = inhibition” value was -3.75%. For OC(Cn1c2ccccc2c2ccccc21)C[n+]1ccccc1 (stereo not given), the “activity change, negative = inhibition” value was 38.7%. CCN(CC)C(=O)c1ccc(NC(=O)c2sccc2-c2ccccc2)cc1 was tested, and the “activity change, negative = inhibition” value was -0.659%. For Cc1ccc(NC(=O)N(Cc2ccc3c(c2)OCO3)C2CCN(Cc3ccccc3)CC2)cc1F, the “activity change, negative = inhibition” value was -0.703%. O=C1CC(=O)N(Cc2ccccc2)C(=O)N1CCCCCCN1C(=O)CC(=O)N(Cc2ccccc2)C1=O was tested, and the Potency was 28.2 µM (active). With COc1ccccc1N=C1SCCCN1C the “activity change, negative = inhibition” value was 2.97%. In the case of C[N+]12CN3CN(CN(C3)C1)C2, the “activity change, negative = inhibition” value was 36.4%. For C=CCN1CCC23c4c5ccc(O)c4O[C@H]2C(=O)CC[C@@]3(O)C1C5 (stereo not given in full), the “activity change, negative = inhibition” value was 16.9% [at 57.1 µM]. With O=C1NC(=O)N(c2ccc(F)cc2)C(=O)/C1=C/c1ccc2c(c1)CCCN2Cc1ccccc1 the “activity change, negative = inhibition” value was -25.1%. CCCCN1C2CCC1CC(OC(c1ccc(F)cc1)c1ccc(F)cc1)C2 (stereo not given) was tested, and the “activity change, negative = inhibition” value was 16.4% [at 57.1 µM]. With COc1cccc(N2C(=O)NC(=O)/C(=C\c3cn(C)c4ccccc34)C2=O)c1 the “activity change, negative = inhibition” value was -23%. In the case of O=C(OCC1O[C@@H](OC(=O)c2cc(O)c(O)c(O)c2)[C@@H](OC(=O)c2cc(O)c(O)c(O)c2)[C@@H](OC(=O)c2cc(O)c(O)c(O)c2)[C@@H]1OC(=O)c1cc(O)c(O)c(O)c1)c1cc(O)c(O)c(O)c1 (stereo not given in full), the Potency was 0.158 µM (active). In the case of O=C(CN1CCCC1=O)NCCc1ccccc1, the “activity change, negative = inhibition” value was 0.404%. O=C1NC(=O)N(c2ccccc2)C(=O)/C1=C/c1ccc([N+](=O)[O-])s1 was tested, and the “activity change, negative = inhibition” value was -41.5%. Cc1ccc(-n2c(/C=C/c3cccc(C(F)(F)F)c3)nc3ccccc3c2=O)cc1 was tested, and the “activity change, negative = inhibition” value was -1.25%. CCOc1ccc(-c2cc(C)n3nc(C(=O)Nc4ccc(C)c(C)c4)cc3n2)cc1 was tested, and the Potency was 8.91 µM (active). For O=C1NC(=O)N(Cc2ccco2)C(=O)/C1=C\c1cccn1CCOc1ccccc1, the “activity change, negative = inhibition” value was 9.43%. N[C@@H](Cc1c[nH]c2ccccc12)c1nnc(SCc2c(F)cccc2Cl)o1 was tested, and the “activity change, negative = inhibition” value was 4.81%. In the case of Cc1c(C(=O)O)cccc1-n1c(C)cc(/C=C2\C(=O)NC(=O)N(c3ccc4c(c3)OCO4)C2=O)c1C, the Potency was 11.2 µM (active). For Cc1cccc(N2C(=O)NC(=O)/C(=C\c3cnn(-c4ccccc4)c3)C2=O)c1, the Potency was 39.8 µM (active). In the case of Cc1nc2ccccc2c(=O)n1-c1ccc(Cl)cc1Cl, the “activity change, negative = inhibition” value was 47.9%.
